PME-1 inh: PME-1 (human) inhibition | recombinant PME-1, FP-Rh probe fluorescence polarization | inhibition, % at 5.9 µM | 320,000 compounds, 0.53% hits | AID 2130;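 active = inhibition above the campaign mean of all compounds plus 3 SD, cut at about 26% in these data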;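 note: competitive labeling of PME-1 active site by serine hydrolase directed probe; 0% = PME-1 with DMSO and 100% = wells lacking PME-1 enzyme; inhibitors block probe labeling so polarization falls and inhibition rises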
PAD4 inh: blocks human protein arginine deiminase 4; recombinant PAD4, RCA probe fluorescence polarization; inhibition, % at 6.36 µM; 330,000 compounds, 0.41% hits; AID 485272;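 active = percent inhibition above a cutoff equal to the mean of all tested compounds plus 3 SD, cut at about 15% in these data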;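 note: 0% = PAD4 with RCA probe and DMSO and 100% = probe without PAD4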
Target sequence (Q9UM07 whole entry, looked up): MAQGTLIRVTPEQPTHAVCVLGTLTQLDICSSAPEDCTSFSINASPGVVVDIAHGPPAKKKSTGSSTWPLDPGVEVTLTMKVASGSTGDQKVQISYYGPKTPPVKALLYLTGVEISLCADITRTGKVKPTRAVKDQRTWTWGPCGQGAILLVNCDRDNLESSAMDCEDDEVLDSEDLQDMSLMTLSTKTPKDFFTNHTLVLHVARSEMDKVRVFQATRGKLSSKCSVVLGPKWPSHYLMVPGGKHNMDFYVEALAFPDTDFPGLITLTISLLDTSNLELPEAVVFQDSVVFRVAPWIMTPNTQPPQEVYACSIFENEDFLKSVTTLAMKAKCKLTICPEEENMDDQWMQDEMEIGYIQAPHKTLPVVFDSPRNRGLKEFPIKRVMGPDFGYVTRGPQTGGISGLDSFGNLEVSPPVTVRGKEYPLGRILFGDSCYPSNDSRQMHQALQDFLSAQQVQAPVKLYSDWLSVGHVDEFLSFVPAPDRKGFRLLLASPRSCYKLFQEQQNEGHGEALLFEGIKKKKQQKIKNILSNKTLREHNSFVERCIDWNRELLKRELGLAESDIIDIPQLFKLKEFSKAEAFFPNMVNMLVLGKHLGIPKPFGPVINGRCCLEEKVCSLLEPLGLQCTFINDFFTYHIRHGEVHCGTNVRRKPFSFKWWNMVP
LYPLA2 counter: counter-screen for PME1 inhibitors: inhibitors of human LYPLA2; recombinant LYPLA2, FP-Rh probe fluorescence polarization; inhibition, % at 5.9 µM; O95372; AID 2177; 320,000 compounds, 0.38% hits;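 active = inhibition above the screen-wide mean plus 3 SD, limit set per campaign, cut at about 26% in these data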;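 note: 0% = LYPLA2 with DMSO and 100% = wells lacking LYPLA2 enzyme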
GSTO1 inh: GSTO1 inhibition, counter-screen for RBBP9 inhibitors; P78417; recombinant GSTO1, activity-based probe fluorescence polarization; inhibition, % at 5.96 µM; 300,000 compounds, 1.1% hits;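 active = inhibition above the campaign mean inhibition plus 3 SD, cut at about 35% in these data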;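 note: 0% = GSTO1-1 with DMSO and 100% = wells lacking GSTO1-1 enzyme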
Fam108B counter: blocks mouse Fam108B hydrolase in RBBP9 counter-screen | recombinant Fam108B, FP-Rh probe fluorescence polarization | inhibition, % at 9.51 µM | 300,000 compounds, 0.33% hits | AID 1947;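 active = inhibition above the screen mean inhibition plus 3 SD, computed separately per campaign, cut at about 18% in these data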;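 note: inhibitors lower polarization as less probe binds the enzyme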
LYPLA1 inh: blocks human lysophospholipase 1, a PME1 counter-screen | inhibition, % at 5.9 µM | recombinant LYPLA1, FP-Rh probe fluorescence polarization | AID 2174 | 320,000 compounds, 0.16% hits;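 active = inhibition above the mean of all tested compounds plus 3 SD, set per campaign, cut at about 14% in these data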;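 note: inhibitors block serine hydrolase probe labeling of LYPLA1 so polarization falls; 0% = enzyme with DMSO and 100% = wells lacking LYPLA1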
* hit, by the source's call; x = no result given. Most compounds without a hit are left out; they make up all but 1.8% or so of the library.

SMILES	PME-1 inh	PAD4 inh	LYPLA2 counter	GSTO1 inh	Fam108B counter	LYPLA1 inh
Cc1ccc(C)c(NC(=O)COC(=O)c2cccc3c2C(=O)c2ccccc2C3=O)c1	88.5*	3.2	-2.6	-2.3	3.9	-2.8
Cc1occc1-c1nnc(SCC(=O)Nc2c(F)cccc2F)n1C	-3.1	-2.7	5.8	3.3	0.7	2.5
Cc1ccc(NC(=O)Cn2cnc3sc(C(=O)NCc4ccco4)c(C)c3c2=O)cc1Cl	-4.2	-2.3	22.7	-3.7	0.8	-6.6
OCc1ccc2c(c1)c(-c1ccc3c(c1)OCCO3)c(-c1ccccc1)n2-c1ccccc1	3.7	-1.8	6.9	x	x	-2.3
COc1cccc(CNC(=O)C(CC(C)C)NC(=O)c2ccccc2C)c1 (centres undefined)	-10.7	-7.7	8.7	-4.0	0.3	0.5
O=c1[nH][nH]c(-c2ccccc2)c1C=Nc1ccc(OC(F)(F)F)cc1	2.1	-3.8	1.9	11.3	-1.1	0.8
CCCCCCCCC[n+]1cccc2c3ccccc3ccc21	-8.5	5.6	18.9	6.8	3.1	0.4
Cc1cc(-c2ccccc2)nc(N/N=C/c2ccc(O)cc2O)n1	39.9*	1.1	-1.4	17.4	7.0	-9.0
COc1cccc(C(=O)Nc2ccc(N3CCN(C(=O)c4cccs4)CC3)cc2)c1	-6.8	8.6	12.6	-5.7	-0.6	2.1
Nc1[nH]n(-c2ccccc2)c(=O)c1N=Nc1ccc2c(c1)OCCO2	42.6*	2.0	5.8	9.6	10.9	0.5
Cc1ccc(SCc2[nH]nc3c2C(c2ccco2)C(C#N)=C(N)O3)cc1 (centres undefined)	6.1	-8.9	3.7	36.6*	3.2	-2.0
CCc1ccc(Nc2ncc3c(n2)CC(C)(C)CC3=O)cc1	-1.0	-6.4	-7.9	-9.6	-2.9	0.9
Cc1ccc(C)n1-c1sc2c(c1C#N)CCC(C)C2 (centres undefined)	3.9	0.3	1.9	5.3	-1.0	3.0
Cc1cc(C)c(OCCCNC2CCCC2)c(Br)c1	-3.0	-2.7	2.5	2.2	-0.7	-3.3
CCCCC1=CC2=CC(=O)C(C)(OC(=O)c3ccc(Cl)nc3)C(=O)C2=CO1 (centres undefined)	23.1	20.4*	20.2	25.6	7.5	19.8*
CCN1C(=O)/C(=C2/Sc3ccccc3N2CC)S/C1=N\c1ncn[nH]1	33.8*	-1.1	3.0	-2.9	13.6	9.9
O=C1CSC(=S)N1/N=C/c1ccc(O)c(O)c1O	-8.2	0.4	-10.4	66.7*	14.5	-9.2
Cc1cccc(-n2c3nc(=O)[nH]c(=O)c-3cc3cc([N+](=O)[O-])ccc32)c1	30.8*	0.7	-1.2	-14.1	13.1	0.0
COc1cccc(OC)c1C(=O)Nc1ccc(S(=O)(=O)Nc2ncccn2)cc1	-4.2	0.7	-3.5	0.9	1.6	-0.4
Cc1ccc(NP(=O)(Nc2ccc(C)cc2)Nc2ccc(C)cc2)cc1	-4.1	-3.9	3.7	-1.5	0.1	-1.8
NC(=O)CC(NC(=O)c1ccccc1)c1ccc(NC2CCCCCCC2)c([N+](=O)[O-])c1 (centres undefined)	-0.9	-5.8	2.6	2.6	-3.5	4.4
CCN(CC(=O)Nc1cc(Cl)ccc1C)C(=O)c1ccc2c(c1)NC(=O)C(C)S2 (centres undefined)	-3.2	-2.3	9.0	-7.3	1.6	1.3
COc1ccc2nc(C)cc(N3CCN(S(=O)(=O)c4ccccc4F)CC3)c2c1	1.8	-1.7	2.7	x	x	0.0
Cc1onc(-c2ccccc2)c1C(=O)OCC(=O)Nc1cc(S(=O)(=O)N2CCOCC2)ccc1Cl	7.9	0.4	-4.4	3.2	-5.7	1.8
O=C1c2sc3nc4n(c(=O)c3c2CCC1Br)CCCCC4 (centres undefined)	-2.7	-2.1	-11.8	55.0*	-4.3	-6.9
SMILES	PME-1 inh	PAD4 inh	LYPLA2 counter	GSTO1 inh	Fam108B counter	LYPLA1 inh
Cc1cc(C)c(C)c(OC(=O)c2sc(Cl)nc2C)c1	-5.0	-0.3	4.6	36.1*	4.2	6.2
O=C(NC1CCCCC1)c1ccc(S(=O)(=O)c2ccccc2)cc1	-0.9	-0.7	-1.9	-2.9	5.4	-0.7
CCC(C)NC(=O)Cc1c(C)c2cc3c(cc2oc1=O)OC(C)(C)CC3 (centres undefined)	-3.1	2.4	4.1	-0.8	0.7	0.2
COc1ccccc1N=Cc1c(C)[nH]n(-c2ccc(C)cc2C)c1=O	5.3	-6.3	-2.0	-1.4	3.2	-1.9
CN1CCN(Cc2cccc(Oc3ccccc3)c2)CC1	-0.4	-5.3	-1.0	-1.3	3.1	-1.8
CCOC(=O)CC(=O)Nc1c(C)cc(C)cc1C	3.8	0.0	5.9	-4.5	1.7	2.3
O=C(C[n+]1ccccc1)N/N=C/c1cccc(Cl)c1Cl	-3.3	-2.5	1.8	4.3	0.8	-2.2
Cc1ccc(NC(=O)CCl)cc1S(=O)(=O)N1CCCCCC1	3.0	-3.9	6.1	75.9*	3.7	1.3
CCOC(=O)Cc1csc(NC(=O)Cn2cnc3c2c(=O)n(C)c(=O)n3C)n1	-5.8	3.4	7.3	6.2	-2.2	-0.9
CC(C)Oc1ccc(S(=O)(=O)N2CCCCC2)cc1NC(=O)CN1C(=O)NC(C)(c2ccccc2)C1=O (centres undefined)	39.2*	0.4	4.6	0.6	0.6	1.2
Cc1ccc(S(=O)(=O)c2nnn3c2nc(N2CCOCC2)c2ccccc23)c(C)c1	27.1*	-0.1	2.8	5.6	1.7	-2.4
O=C1c2ccccc2C(=O)c2c(Nc3ccc(CCO)cc3)ccc(O)c21	28.7*	4.5	27.1*	39.0*	17.2	-2.6
NC(=S)N/N=C/c1cccc(O)c1O	1.4	0.5	1.8	84.1*	5.1	2.1
COc1ccc2[nH]c(=O)c(CN(CCO)C(=O)c3ccccc3F)cc2c1	-1.9	0.7	-2.9	-1.0	-2.3	2.2
CC1=NN(C(N)=S)C(=O)C1N=Nc1cccc2ccccc12 (centres undefined)	2.5	3.6	7.6	-20.3	22.9*	-1.5
CC(C)c1ccc(-c2nc3c([nH]2)c(=O)n(C)c(=O)n3C)cc1	11.9	5.1	4.3	-1.1	-2.2	2.0
CCOC(=O)c1sc(N/N=C/c2cc(Br)c(O)c(OC)c2)nc1C	28.4*	0.2	8.7	9.3	16.8	6.4
Cc1ccc(C(C)C)cc1NC(=O)Nc1ccc([N+](=O)[O-])cc1	-28.9	1.1	-52.7	-27.9	-30.9	-31.4
COc1ccccc1N1CCN(C(=O)CNS(=O)(=O)c2ccc(Br)s2)CC1	-1.0	-3.0	-5.1	-5.3	-1.4	-3.0
CC(C)(C)c1ccc(NC(=O)C2=CC=CN3CCS(=O)(=O)N=C23)cc1	54.7*	3.8	2.0	x	x	-0.1
CCOC(=O)c1c(C)[nH]c(/C(C)=N/O)c1C	-2.5	3.6	2.2	-6.5	2.9	-0.5
COC(CNC(=O)C1CCCN1C(=O)OCc1ccccc1)OC (centres undefined)	2.0	1.9	6.8	1.6	1.7	4.5
COc1ccc(C2CC(c3cccs3)=NN2C(=O)c2ccccc2)cc1OC (centres undefined)	-7.7	2.5	-2.2	-6.0	-2.9	1.8
Cc1nn(-c2ccccc2)c(C)c1C(=O)OCC(=O)Nc1cccc(S(N)(=O)=O)c1	-7.5	4.9	4.3	x	x	2.3

Assay outcomes deposited in PubChem BioAssay by The Scripps Research Institute Molecular Screening Center.
